Only some compounds are listed: those with a hit (about 7.3% of all), similar ones and a draw of the others.
Tau FP inhib = qHTS for Inhibitors of Tau Fibril Formation, Fluorescence Polarization | Potency, µM (highest dose often 57.7 µM), without a hit: top-dose activity, negative = inhibition, most hits filed as inhibitors | 0.39% of 280,000 active | AID 1468, 2008 | K18 P301L tau heparin fibrillization, Alexa594 FP, 6 h; also: nearly all actives have a fitted effect of over 55% in size
Target sequence (P10636 561-689 P618L limits assumed): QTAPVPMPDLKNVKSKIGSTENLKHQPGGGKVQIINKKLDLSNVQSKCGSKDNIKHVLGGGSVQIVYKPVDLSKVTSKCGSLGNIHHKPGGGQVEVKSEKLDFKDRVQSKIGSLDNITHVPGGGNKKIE
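Heparin (20 uM) drove fibril formation of recombinant tau K18 P301L, 15 uM unlabeled with 0.24 uM Alexa 594 label, for 6 hr at 37 C in 100 mM sodium acetate pH 7. Fluorescence polarization (555/632 nm) read 1 hr after 30 uM ThT.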
Tau fluor cs = Counterscreen qHTS for Inhibitors of Tau Fibril Formation, Fluorescence Polarization; tau K18 P301L Alexa594 fluorescence, heparin fibrillization; Potency, µM (doses to about 57.7 µM), for inactives: at the highest dose activity change, negative = decrease; 0.93% of 280,000 active; AID 1463, 2008; also: nearly all actives have a fitted effect of over 55% in size
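Human K18 P301L tau (15 uM unlabeled plus 0.24 uM Alexa 594-labeled, final) in 100 mM sodium acetate pH 7 was mixed with compound and 20 uM heparin and incubated 6 hr at 37 C.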
RORg inh = qHTS for inhibitors of ROR gamma transcriptional activity | Nuclear receptor ROR-gamma (Mus musculus), P51450 | Drosophila S2 Gal4-RORgamma UAS-luciferase reporter, 20 h | Potency, µM (top dose mostly 53.6 µM), for inactives: top-dose activity change, negative = inhibition, most hits filed as inhibitors | 5.4% of 310,000 active | AID 2551, 2010; also: nearly all actives have a fitted effect of over 60% in size
Target sequence (P51450 whole entry, looked up, the tested form may be a part): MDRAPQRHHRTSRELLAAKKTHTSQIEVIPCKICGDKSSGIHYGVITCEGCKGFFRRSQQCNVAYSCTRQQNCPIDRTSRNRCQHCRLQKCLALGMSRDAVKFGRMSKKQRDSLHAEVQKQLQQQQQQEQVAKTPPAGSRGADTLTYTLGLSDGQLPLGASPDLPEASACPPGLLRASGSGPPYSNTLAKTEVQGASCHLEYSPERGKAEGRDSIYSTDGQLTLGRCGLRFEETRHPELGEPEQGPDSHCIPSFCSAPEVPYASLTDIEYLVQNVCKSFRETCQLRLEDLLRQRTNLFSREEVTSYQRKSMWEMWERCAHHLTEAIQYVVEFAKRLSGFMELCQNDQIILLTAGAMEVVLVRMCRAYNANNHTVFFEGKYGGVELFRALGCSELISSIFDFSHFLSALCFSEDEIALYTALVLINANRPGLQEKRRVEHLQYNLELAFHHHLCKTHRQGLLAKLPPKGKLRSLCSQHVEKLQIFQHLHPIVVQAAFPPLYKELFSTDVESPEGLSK
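Schneider cells (Drosophila), stable Gal4 DBD–ROR gamma + UAS-luc; 1 hr cmpd preincubation; Cu2+ induction 700 uM final; 20 hr ambient; luminescence.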
Tau ThT inhib = qHTS for Inhibitors of Tau Fibril Formation, Thioflavin T Binding | AID 1460, 2008 | Potency, µM (doses to about 57.4 µM), inactives show at the top dose activity, negative = inhibition, actives largely listed as inhibitors | Microtubule-associated protein tau (Homo sapiens), P10636 | 2.1% of 270,000 active | recombinant tau K18 P301L, heparin-induced fibrillization, ThT fluorescence; also: nearly all actives have a fitted effect of over 55% in size
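Using a mix of unlabeled (15 uM) and Alexa 594-labeled (0.24 uM) tau K18 P301L, heparin-triggered fibrillization over 6 hr at 37 C was scored by ThT fluorescence.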
Gal4-VP16 FLuc = VP16 counterscreen qHTS for inhibitors of ROR gamma transcriptional activity | Drosophila S2 Gal4-VP16 UAS-luciferase, luminescence, 20 h | Potency, µM (highest dose often 53.6 µM), inactives show top-dose activity, negative = inhibition, most hits filed as inhibitors | 3.5% of 310,000 active | AID 2546, 2010;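 also: Gal4-VP16 expression switched on by copper sulfate through the metallothionein promoter; nearly all actives have a fitted effect of over 50% in size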
* = called active by the depositor; ? = inconclusive; . = not tested or not shown; [ ] = dose if it differs, or a comment. Calls follow the shape of the dose curve; as a rule, active = well fitted curve in the direction sought with a large enough effect; inconclusive = small, poorly fitted or top-dose-only effect, or another doubt; inactive = no such curve, though single readings can be large; an effect the other way counts as inactive or inconclusive. % is scaled to controls: 0 for no effect and ±100 for the full control effect; potency is read from the fitted curve at half-maximal effect.

SMILES	Tau FP inhib	Tau fluor cs	RORg inh	Tau ThT inhib	Gal4-VP16 FLuc
O=C(Nc1ccc(Cl)c(Cl)c1)Nc1cc(S(=O)(=O)N2CCOCC2)ccc1N1CCCC1	?	7.94µM*[quencher]	?	5.1%	-1.6%
CCCCCC(O)(c1ccccc1)C(CN1CCOCC1)c1ccccc1 (centres undefined)	.	.	30.3%	.	?
Cc1cccc(/C=N/NC(=O)NC2CCCCC2)c1	2.2%	7.8%	12.0%	1.2%	-14.1%
COc1cc(Br)c(/C=C/c2ccc3cccc(O)c3n2)cc1OC	.	.	2.82µM*	.	3.16µM*
COC(=O)c1cccc(NC(=S)Nc2cccc(Cl)c2C)c1	?	-4.3%	?	0.4%	?
Cc1cc(C)cc(NC(=O)CCc2c(C)nn(-c3ccc(N4CCOCC4)nn3)c2C)c1	.	.	18.8%	.	-4.3%
CN(C)S(=O)(=O)N1CCN(c2ccc([N+](=O)[O-])c(NC3CC3)c2)CC1	5.8%	-16.9%	-3.9%	?	-4.6%
CS(=O)(=O)Nc1cccc(-c2nccc(Nc3ccc(F)cc3)n2)c1	.	.	?	.	1.7%
CCN1C(=O)c2ccccc2S(=O)c2ccc(C(=O)N3CCN(c4cccc(Cl)c4)CC3)cc21 (centres undefined)	12.2%	-8.8%	.	-7.6%	.
N#C/C(=C(/O)c1ccc(Cl)c([N+](=O)[O-])c1)c1nc2ccccc2[nH]1	4.9%	?	12.6µM*	?	?
CCn1c2ccccc2c2cc([N+](=O)[O-])ccc21	-5.5%	-20.8%	-14.7%	?	-1.7%
COc1cccc(-c2cn(-c3cccc(C(F)(F)F)c3)c(=S)[nH]2)c1	.	.	3.16µM*	.	?
CCCOC1(C(F)(F)F)NC(=O)N(c2ccc(Cl)cc2)C1=O (centres undefined)	-1.3%	-28.1%	.	-14.4%	.
CC1CCN(c2ccccc2NC(=S)NC(=O)c2cccs2)CC1	-14.8%	?	2.24µM*	-0.9%	6.31µM*
CCOC(=S)SCC(=O)Nc1nc(-c2ccccc2)cs1	-2.3%	-25.4%	?	?	?
CCOC(=O)c1c(NC(=O)C2=C(C)NC(=S)NC2c2ccc(C)cc2)sc(C)c1C (centres undefined)	-7.7%	-5.9%	2.82µM*	-1.1%	3.55µM*
COc1ccccc1NC(=S)NC(=O)Cc1ccc(Cl)cc1	.	.	7.08µM*	.	4.47µM*
O=C(Nc1nc(-c2ccccc2)cs1)c1ccccc1NS(=O)(=O)c1ccc(F)cc1	?	?	?	14.1µM*	5.62µM*
Cc1cccc(-n2cc(-c3ccccc3)[nH]c2=S)c1	.	.	2.51µM*	.	7.08µM*
Fc1ccc(Oc2ccc3nnc(C(F)(F)F)n3n2)cc1	-3.3%	0.7%	-16.0%	-3.4%	4.0%
Cc1cc(Nc2cccc([N+](=O)[O-])c2)c2cccc(C)c2n1	-1.1%	-13.8%	-18.8%	-9.4%	-2.9%
O=C(Nc1nccs1)c1cn(-c2ccccc2)nc1-c1ccccc1	?	?	7.08µM*	-4.4%	?
Cn1c(=O)c2c(ncn2CC(=O)N/N=C/C=C\c2ccccc2[N+](=O)[O-])n(C)c1=O	1.2%	-0.5%	29.0%	2.5%	-7.4%
CC(=O)NC(=C(Cl)Cl)S(=O)(=O)c1ccccc1	-0.4%	1.6%	12.6µM*	-6.5%	?
O=C(O)Cc1ccc(N=Nc2c(O)c(C(=O)O)cc3ccccc23)cc1	?	-26.5%	-12.6%	12.6µM*	17.4%
SMILES	Tau FP inhib	Tau fluor cs	RORg inh	Tau ThT inhib	Gal4-VP16 FLuc
CCCc1cc(-c2[nH]ncc2-c2ccc(C(=O)OCC)o2)c(O)cc1O	?	14.1µM*[quencher]	-30.7%	-14.4%	?
COc1cccc(NC(=O)CSc2nnc(-c3cccc(OC)c3)o2)c1	-4.9%	-0.9%	.	8.6%	.
Cc1ccccc1/C=N/Nc1nc2ccccc2c(=O)n1O	3.8%	-12.3%	7.08µM*	.	?
COc1cccc(N2C(=O)CC(Nc3ccc(N4CCOCC4)cc3)C2=O)c1 (centres undefined)	1.4%	-24.8%	13.1%	14.1µM*	2.2%
Nc1cc(C(=O)N2CCN(c3ccc([N+](=O)[O-])cc3)CC2)ccc1N1CC2CC(C1)c1cccc(=O)n1C2 (centres undefined)	.	.	7.5%	.	3.1%
COc1ccc(Nc2nc(-c3cc4cccc(OC)c4oc3=O)cs2)cc1	11.1%	?	-2.4%	?	-29.7%
CC(=O)CSc1ncnc2sc3c(c12)CCC(C)C3 (centres undefined)	-5.9%	-1.8%	3.16µM*	-15.2%	?
CC(C)Cn1c(-c2ccccc2)nc(=S)c2c1CCCC2	-0.6%	-5.5%	20µM*	-5.6%	-15.9%
Cc1cccc(NC(=S)N/N=C/c2cccn2Cc2ccc(F)cc2)c1	1.2%	?	0.199µM*	-8.6%	2.24µM*
Cc1ccc(Nc2c(-c3c[nH]c4ccccc34)nc3ccccn23)cc1	-3.7%	8.91µM*[quencher]	.	?	.
COc1ccc(-c2nc3ccccc3s2)cc1O	-5.1%	?	10µM*	?	8.91µM*
CCC(=O)NC(=S)Nc1ccccc1F	1.3%	-11.9%	12.6µM*	-13.0%	?
O=C(NC(=S)NCc1ccccc1)C1CC1	-3.8%	-6.7%	6.31µM*	-3.1%	?
O=c1c(-c2ccccc2)nnc2sc(COc3ccc(Br)cc3)nn12	.	.	-10.6%	.	-3.7%
O=C(Nc1ccc(Br)cc1F)N1CC=C(c2c[nH]c3ccccc23)CC1	-15.3%	8.91µM*[quencher]	.	8.91µM*	.
CN(C)c1nc(-c2cccc(NS(C)(=O)=O)c2)nc2ccccc12	.	.	44.2%	.	4.0%
Cc1[nH]n(-c2ccccc2)c(=S)c1C=Nc1cccc([N+](=O)[O-])c1	?	-22.6%	1.78µM*	22.4µM*	7.08µM*
CC1=C(C(=O)O)N2C(=O)C(NC(=O)C(N)c3ccc(O)cc3)C2SC1 (centres undefined)	?	?	10.8%	28.2µM*	-4.3%
COc1ccc2nc(SCC(C)=O)c(C#N)cc2c1	9.6%	-28.5%	?	4.47µM*	?
O=C(N/N=C\c1ccc(O)c([N+](=O)[O-])c1)C1COc2ccccc2O1 (centres undefined)	?	-12.4%	25.6%	10µM*	4.6%
Brc1csc(/C=N/Nc2nc3ccccc3s2)c1	-5.9%	7.94µM*[quencher]	0.562µM*	?	1.26µM*
NS(=O)(=O)c1ccc(S(=O)(=O)N2CCN(C3CCCC3)CC2)cc1	.	.	1.5%	.	-1.4%
CCc1ccc(Nc2nnc(SCC(=O)NC(=O)c3cccn3C)s2)cc1	4.6%	?	?	-12.7%	3.7%[10 µM]
COc1ccc(C(=O)OCCc2ccc(O)cc2)cc1	-11.0%	-28.6%	7.08µM*	?	12.6µM*
CC(C)COc1ccc(C(=O)Nc2cccc(-c3nc4ccccc4[nH]3)c2)cc1	20µM*	7.94µM*[quencher]	.	?	.
